Measured values published in PubChem BioAssay AID1159580 (chemical genetic matrix, 2015).
Where “and” joins values, the source holds several entries; their conditions need not be identical. Identical values can stand only once. In all, about 5,500 compounds went through this assay and about 2,000 (36%) were called active. About 18% were inconclusive and are not listed. No stated cut-off is given here; in the data, active means normalized growth mostly below about 0.91 (no sharp cut-off); inconclusive means no clear call, values can overlap the other calls; inactive means mostly above about 0.92. Some of the results follow.

Test: chemical genetic growth profiling, strain panel (AID 1159580);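 further: tested at 20 µM; growth read once vehicle control cultures reached saturation at 30 °C; 1 = growth at the plate median or of vehicle wells; lower values mean less growth of the strain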
Settings: S. cerevisiae deletion strains, growth OD

Measured: normalized growth

CC(CCC(=O)O)[C@H]1CCC2C3CC[C@@H]4C[C@H](O)CC[C@]4(C)C3C[C@H](O)[C@@]21C (some centres not stated)
inactive: locus YAL013W, strain DEP1, active compounds read low 1.01 | locus YAL021C, strain ccr4, active compounds read low 1.02 | locus YAL026C, strain drs2, active compounds read low 0.98 | locus YAL030W, strain snc1, active compounds read low 1.01 | locus YBL061C, strain skt5, active compounds read low 0.983 | locus YBR009C, strain hhf1, active compounds read low 1.03 | locus YBR021W, strain FUR4, active compounds read low 1.04 | locus YBR023C, strain chs3, active compounds read low 0.962 | locus YBR171W, strain sec66, active compounds read low 0.989 | locus YBR229C, strain ROT2, active compounds read low 0.987 | locus YBR231C, strain swc5, active compounds read low 1.02 | locus YBR279W, strain paf1, active compounds read low 0.99 | locus YCL011C, strain gbp2, active compounds read low 0.974 | locus YCL016C, strain dcc1, active compounds read low 0.948 | locus YCL029C, strain bik1, active compounds read low 0.977 | locus YCL069W, strain vba3, active compounds read low 0.972 | locus YCR088W, strain abp1, active compounds read low 0.997 | locus YDL005C, strain med2, active compounds read low 0.987 | locus YDL035C, strain GPR1, active compounds read low 0.998 | locus YDL040C, strain nat1, active compounds read low 0.993 | locus YDL074C, strain BRE1, active compounds read low 1 | locus YDL101C, strain DUN1, active compounds read low 1.01 | locus YDL185W, strain tfp1, active compounds read low 1.02 | locus YDL192W, strain arf1, active compounds read low 1 | locus YDR001C, strain nth1, active compounds read low 0.984 | locus YDR069C, strain doa4, active compounds read low 1.01 | locus YDR101C, strain arx1, active compounds read low 1.01 | locus YDR137W, strain rgp1, active compounds read low 0.894 | locus YDR150W, strain NUM1, active compounds read low 1.01 | locus YDR159W, strain sac3, active compounds read low 0.963 | locus YDR162C, strain NBP2, active compounds read low 0.998 | locus YDR195W, strain ref2 1.01 | locus YDR297W, strain sur2, active compounds read low 1 | locus YDR318W, strain mcm21, active compounds read low 0.981 | locus YDR334W, strain swr1, active compounds read low 0.98 | locus YDR335W, strain msn5, active compounds read low 0.982 | locus YDR388W, active compounds read low 0.996 | locus YDR392W, strain spt3, active compounds read low 0.884 | locus YDR502C, strain sam2, active compounds read low 1.02 | locus YEL003W, strain gim4, active compounds read low 1.03 | locus YEL037C, strain rad23, active compounds read low 0.979 | locus YEL061C, strain CIN8 (second series), active compounds read low 1.01 | locus YEL061C, strain CIN8, active compounds read low 1.01 | locus YER015W, strain faa2, active compounds read low 1 | locus YER016W, strain bim1, active compounds read low 0.975 | locus YER110C, active compounds read low 0.982 | locus YER111C, strain swi4, active compounds read low 1 | locus YER155C, strain BEM2 (second series), active compounds read low 1.06 | locus YER155C, strain BEM2, active compounds read low 1.03 | locus YER167W, strain BCK2, active compounds read low 1.01 | locus YFR010W, strain ubp6, active compounds read low 1.02 | locus YGL078C, strain dbp3, active compounds read low 1.02 | locus YGL086W, strain mad1, active compounds read low 1.02 | locus YGL167C, strain pmr1, active compounds read low 0.999 | locus YGL173C, strain kem1, active compounds read low 0.992 | locus YGL227W, strain vid30, active compounds read low 1.01 | locus YGL240W, strain doc1, active compounds read low 1.01 | locus YGL248W, strain PDE1, active compounds read low 1.03 | locus YGL253W, strain hxk2, active compounds read low 0.955 | locus YGR078C, strain PAC10, active compounds read low 1.08 | locus YGR135W, strain pre9, active compounds read low 1.04 | locus YHR013C, strain ard1, active compounds read low 0.948 | locus YHR027C, strain rpn1, active compounds read low 1 | locus YHR030C, strain SLT2, active compounds read low 1.01 and 1.04 | locus YHR079C, strain IRE1 (second series), active compounds read low 0.981 | locus YHR079C, strain IRE1, active compounds read low 1.05 | locus YHR094C, strain hxt1, active compounds read low 0.991 | locus YHR129C, strain ARP1, active compounds read low 1.02 | locus YHR142W, strain chs7, active compounds read low 0.926 | locus YHR200W, strain rpn10, active compounds read low 1.02 | locus YIL066C, strain RNR3, active compounds read low 0.999 | locus YIL073C, strain SPO22, active compounds read low 1.06 | locus YIL125W, strain kgd1, active compounds read low 0.988 | locus YIR030C, strain dcg1, active compounds read low 1.01 | locus YJL092W, strain hpr5, active compounds read low 0.999 | locus YJL095W, strain BCK1 (second series), active compounds read low 0.991 | locus YJL095W, strain BCK1, active compounds read low 1.04 | locus YJL115W, strain asf1, active compounds read low 0.986 | locus YJL129C, strain trk1, active compounds read low 0.959 | locus YJL134W, strain LCB3, active compounds read low 1.01 | locus YJL154C, strain vps35, active compounds read low 1.01 | locus YJL164C, strain tpk1, active compounds read low 1 | locus YJL166W, strain qcr8, active compounds read low 1.02 | locus YJL168C, strain set2, active compounds read low 0.98 | locus YJL187C, strain SWE1 (second series), active compounds read low 1.04 | locus YJR043C, strain POL32, active compounds read low 1.01 | locus YJR066W, strain TOR1, active compounds read low 0.99 | locus YKL009W, strain mrt4, active compounds read low 0.942 | locus YKL068W, active compounds read low 0.989 | locus YKL085W, strain MDH1 (second series), active compounds read low 0.975 | locus YKL085W, strain MDH1, active compounds read low 0.975 | locus YKL160W, strain elf1, active compounds read low 0.937 | locus YKR001C, strain vps1, active compounds read low 1.01 | locus YKR026C, strain gcn3, active compounds read low 1 | locus YKR091W, strain srl3, active compounds read low 0.988 | locus YLL001W, strain dnm1, active compounds read low 1.01 | locus YLL026W, active compounds read low 1 | locus YLL041C, strain sdh2, active compounds read low 0.994 | locus YLR027C, strain aat2, active compounds read low 0.991 | locus YLR039C, strain RIC1, active compounds read low 0.941 | locus YLR058C, strain SHM2, active compounds read low 1.01 | locus YLR102C, strain apc9, active compounds read low 0.987 | locus YLR113W, strain HOG1, active compounds read low 0.951 | locus YLR221C, strain rsa3, active compounds read low 1.03 | locus YLR258W, strain gsy2, active compounds read low 0.963 | locus YLR262C, strain YPT6 (second series), active compounds read low 0.935 | locus YLR262C, strain YPT6, active compounds read low 0.925 | locus YLR268W, strain sec22, active compounds read low 0.989 | locus YLR320W, strain mms22, active compounds read low 0.998 | locus YLR330W, strain CHS5, active compounds read low 1.01 | locus YLR342W, strain FKS1 (second series), active compounds read low 0.983 | locus YLR342W, strain FKS1, active compounds read low 0.987 | locus YLR357W, strain rsc2, active compounds read low 1.01 | locus YLR370C, strain arc18, active compounds read low 0.972 | locus YLR371W, strain rom2, active compounds read low 0.985 | locus YLR384C, strain iki3, active compounds read low 0.992 | locus YLR418C, strain cdc73, active compounds read low 1.03 | locus YML016C, strain PPZ1, active compounds read low 1.01 | locus YML032C, strain rad52, active compounds read low 1.01 | locus YML120C, strain ndi1, active compounds read low 1.01 | locus YML124C, strain tub3, active compounds read low 1.01 | locus YMR058W, strain fet3, active compounds read low 1 | locus YMR078C, strain ctf18, active compounds read low 0.981 | locus YMR125W, strain sto1, active compounds read low 0.995 | locus YMR129W, active compounds read low 0.98 | locus YMR205C, strain PFK2, active compounds read low 0.969 | locus YMR223W, strain ubp8, active compounds read low 1.02 | locus YMR231W, strain pep5, active compounds read low 0.99 | locus YMR307W, strain GAS1, active compounds read low 1.03 | locus YNL067W, strain RPL9B, active compounds read low 1.03 | locus YNL071W, strain lat1, active compounds read low 0.99 | locus YNL153C, strain GIM3, active compounds read low 1.03 | locus YNL183C, strain NPR1, active compounds read low 1 | locus YNL209W, strain ssb2, active compounds read low 0.994 | locus YNL233W, strain BNI4, active compounds read low 1.03 | locus YNL248C, strain rpa49, active compounds read low 0.965 | locus YNL250W, strain rad50, active compounds read low 1.01 | locus YNL271C, strain bni1, active compounds read low 0.974 | locus YNL298W, strain CLA4, active compounds read low 0.98 | locus YNL307C, strain MCK1, active compounds read low 0.993 | locus YNL322C, strain KRE1 (second series), active compounds read low 1 | locus YNL322C, strain KRE1, active compounds read low 1.01 | locus YNR049C, strain mso1, active compounds read low 0.988 | locus YNR052C, strain pop2, active compounds read low 1.03 | locus YOL006C, strain TOP1, active compounds read low 1.05 | locus YOL012C, strain htz1 1.39 | locus YOL147C, strain pex11, active compounds read low 1 | locus YOR001W, strain rrp6, active compounds read low 1.03 | locus YOR061W, strain CKA2, active compounds read low 1 | locus YOR069W, strain VPS5, active compounds read low 1 | locus YOR070C, strain gyp1, active compounds read low 1 | locus YOR080W, strain dia2, active compounds read low 0.986 | locus YOR083W, strain WHI5, active compounds read low 0.927 | locus YOR106W, strain vam3, active compounds read low 0.953 | locus YOR136W, strain idh2, active compounds read low 1.02 | locus YOR144C, strain elg1, active compounds read low 0.987 | locus YOR184W, strain ser1, active compounds read low 0.994 | locus YOR231W, strain MKK1, active compounds read low 1.03 | locus YOR265W, strain rbl2, active compounds read low 0.997 | locus YOR270C, strain vph1, active compounds read low 0.942 | locus YOR290C, strain snf2, active compounds read low 0.952 | locus YOR316C, strain cot1, active compounds read low 0.995 | locus YPL051W, strain arl3, active compounds read low 0.958 | locus YPL078C, strain atp4, active compounds read low 0.952 | locus YPL106C, strain sse1, active compounds read low 0.985 | locus YPL240C, strain hsp82, active compounds read low 0.99 | locus YPL256C, strain CLN2, active compounds read low 1.08 | locus YPR119W, strain clb2, active compounds read low 0.992 | locus YPR141C, strain kar3, active compounds read low 0.992 | locus YPR163C, strain tif3, active compounds read low 1 | locus YPR167C, strain met16, active compounds read low 0.996 | strain wtn01, active compounds read low 1.01
